Experiment [1] deals with Dual specificity protein kinase CLK3 (Homo sapiens) (UniProt P49761). As to conditions: at 1 µM.
Experiment [2] concerns the target Dual specificity tyrosine-phosphorylation-regulated kinase 1A (Homo sapiens) (UniProt Q13627). As to conditions: at 0.1 µM.
The target is the same in experiment [3]. To be noted: at 1 µM.
Experiment [4] has as its target Dual specificity tyrosine-phosphorylation-regulated kinase 1B (Homo sapiens) (UniProt Q9Y463). To be noted: at 0.1 µM.
For experiment [5] the target is unchanged. As to conditions: at 1 µM.
Experiment [6] deals with T1, Dual specificity tyrosine-phosphorylation-regulated kinase 2 (Homo sapiens) (UniProt Q92630).
T1 sequence (whole entry): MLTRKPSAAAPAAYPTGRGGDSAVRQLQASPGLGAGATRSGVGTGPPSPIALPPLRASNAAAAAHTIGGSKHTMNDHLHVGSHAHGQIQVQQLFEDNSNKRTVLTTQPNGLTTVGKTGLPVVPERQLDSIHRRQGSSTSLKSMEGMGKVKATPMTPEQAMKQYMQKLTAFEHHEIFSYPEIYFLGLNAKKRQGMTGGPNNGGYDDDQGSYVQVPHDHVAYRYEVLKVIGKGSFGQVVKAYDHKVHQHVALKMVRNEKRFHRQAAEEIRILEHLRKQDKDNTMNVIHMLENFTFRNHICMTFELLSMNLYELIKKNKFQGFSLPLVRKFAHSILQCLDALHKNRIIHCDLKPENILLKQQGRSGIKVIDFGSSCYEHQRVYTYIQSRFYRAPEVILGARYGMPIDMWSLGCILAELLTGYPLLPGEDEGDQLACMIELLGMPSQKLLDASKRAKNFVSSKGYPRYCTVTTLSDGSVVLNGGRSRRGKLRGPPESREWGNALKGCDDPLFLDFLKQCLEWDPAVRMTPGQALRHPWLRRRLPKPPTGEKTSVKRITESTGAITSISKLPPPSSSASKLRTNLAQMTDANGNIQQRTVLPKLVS
As to conditions: at 0.1 µM.

For experiment [7], the target named is T1, Dual specificity tyrosine-phosphorylation-regulated kinase 2 (Homo sapiens). As to conditions: at 1 µM.
The target in experiment [8] is Glycogen synthase kinase-3 alpha (Homo sapiens) (UniProt P49840). As to conditions: at 0.1 µM.
For experiment [9] the target is unchanged. To be noted: at 1 µM.
Experiment [10] deals with Glycogen synthase kinase-3 beta (Homo sapiens) (UniProt P49841). As to conditions: at 0.1 µM.
Experiment [11] has the same target. As to conditions: at 1 µM.
For experiment [12], the target named is Homeodomain-interacting protein kinase 1 (Homo sapiens) (UniProt Q86Z02). To be noted: at 0.1 µM.
For experiment [13] the target is unchanged. To be noted: at 1 µM.
The target in experiment [14] is T2, Homeodomain-interacting protein kinase 4 (Homo sapiens) (UniProt Q8NE63).
T2 sequence (whole entry): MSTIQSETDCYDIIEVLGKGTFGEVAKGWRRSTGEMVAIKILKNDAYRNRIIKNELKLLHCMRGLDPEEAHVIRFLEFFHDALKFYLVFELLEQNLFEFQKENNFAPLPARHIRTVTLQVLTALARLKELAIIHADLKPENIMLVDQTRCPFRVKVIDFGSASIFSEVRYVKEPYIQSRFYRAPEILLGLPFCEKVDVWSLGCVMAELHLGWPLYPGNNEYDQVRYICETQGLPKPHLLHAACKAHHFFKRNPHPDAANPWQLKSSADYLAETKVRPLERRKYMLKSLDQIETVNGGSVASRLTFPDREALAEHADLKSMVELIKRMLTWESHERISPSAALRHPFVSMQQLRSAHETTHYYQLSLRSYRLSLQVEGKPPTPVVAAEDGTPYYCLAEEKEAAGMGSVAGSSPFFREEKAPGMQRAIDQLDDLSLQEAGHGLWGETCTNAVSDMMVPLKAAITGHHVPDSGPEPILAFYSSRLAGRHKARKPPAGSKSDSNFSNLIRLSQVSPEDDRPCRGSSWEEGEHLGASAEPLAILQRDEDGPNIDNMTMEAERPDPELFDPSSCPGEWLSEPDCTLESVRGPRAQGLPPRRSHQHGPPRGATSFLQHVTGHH
To be noted: at 0.1 µM.

For experiment [15], the target named is T2, Homeodomain-interacting protein kinase 4 (Homo sapiens). As to conditions: at 1 µM.
Experiment [16] deals with Mitogen-activated protein kinase 9 (Homo sapiens) (UniProt P45984). As to conditions: at 0.1 µM.
The target is the same in experiment [17]. To be noted: at 1 µM.
Experiment [18] has as its target Mitogen-activated protein kinase 1 (Homo sapiens) (UniProt P28482). To be noted: at 0.1 µM.
For experiment [19] the target is unchanged. To be noted: at 1 µM.
Experiment [20] addresses Mitogen-activated protein kinase 3 (Homo sapiens) (UniProt P27361). As to conditions: at 0.1 µM.

Sequence of Mitogen-activated protein kinase 3 (Homo sapiens) (P27361 whole entry): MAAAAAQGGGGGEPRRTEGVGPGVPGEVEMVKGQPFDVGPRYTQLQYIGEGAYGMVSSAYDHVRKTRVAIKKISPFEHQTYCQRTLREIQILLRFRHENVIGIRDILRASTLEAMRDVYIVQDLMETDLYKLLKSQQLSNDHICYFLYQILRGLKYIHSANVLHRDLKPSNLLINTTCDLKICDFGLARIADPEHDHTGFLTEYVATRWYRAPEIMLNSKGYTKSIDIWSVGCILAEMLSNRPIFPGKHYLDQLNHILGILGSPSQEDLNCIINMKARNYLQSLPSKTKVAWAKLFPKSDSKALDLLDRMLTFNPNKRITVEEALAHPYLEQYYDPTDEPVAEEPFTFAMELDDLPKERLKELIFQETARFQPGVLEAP
Sequence of Dual specificity tyrosine-phosphorylation-regulated kinase 1B (Homo sapiens) (Q9Y463 whole entry, looked up): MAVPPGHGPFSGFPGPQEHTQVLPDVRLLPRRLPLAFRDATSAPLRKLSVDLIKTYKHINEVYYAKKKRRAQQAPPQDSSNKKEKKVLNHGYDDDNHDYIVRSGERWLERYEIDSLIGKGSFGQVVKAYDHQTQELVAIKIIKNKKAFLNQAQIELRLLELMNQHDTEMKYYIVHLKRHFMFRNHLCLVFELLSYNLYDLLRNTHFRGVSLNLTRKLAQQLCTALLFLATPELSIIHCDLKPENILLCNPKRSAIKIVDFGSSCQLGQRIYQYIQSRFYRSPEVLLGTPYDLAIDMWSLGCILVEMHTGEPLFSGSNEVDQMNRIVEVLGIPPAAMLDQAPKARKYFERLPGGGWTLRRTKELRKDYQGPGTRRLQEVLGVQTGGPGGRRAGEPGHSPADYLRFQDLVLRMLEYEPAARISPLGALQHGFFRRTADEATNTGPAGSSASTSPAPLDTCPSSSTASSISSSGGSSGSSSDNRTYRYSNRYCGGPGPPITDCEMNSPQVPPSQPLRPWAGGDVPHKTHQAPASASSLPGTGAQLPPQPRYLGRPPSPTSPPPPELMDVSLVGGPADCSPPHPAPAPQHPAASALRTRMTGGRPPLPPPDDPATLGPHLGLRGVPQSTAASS
Sequence of Dual specificity protein kinase CLK3 (Homo sapiens) (P49761 whole entry, looked up): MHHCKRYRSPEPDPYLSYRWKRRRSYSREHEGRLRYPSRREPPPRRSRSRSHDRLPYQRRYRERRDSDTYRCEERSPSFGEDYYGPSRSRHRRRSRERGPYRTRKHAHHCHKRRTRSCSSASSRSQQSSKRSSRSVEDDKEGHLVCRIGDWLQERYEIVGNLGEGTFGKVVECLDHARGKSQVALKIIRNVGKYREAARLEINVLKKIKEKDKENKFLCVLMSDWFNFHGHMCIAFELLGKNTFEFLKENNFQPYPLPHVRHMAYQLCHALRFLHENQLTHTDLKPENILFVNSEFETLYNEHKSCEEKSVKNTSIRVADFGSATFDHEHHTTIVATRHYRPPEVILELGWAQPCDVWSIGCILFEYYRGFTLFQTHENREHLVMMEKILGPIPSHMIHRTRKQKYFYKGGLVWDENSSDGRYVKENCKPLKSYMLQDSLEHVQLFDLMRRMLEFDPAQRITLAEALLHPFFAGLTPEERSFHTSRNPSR
Sequence of Glycogen synthase kinase-3 beta (Homo sapiens) (P49841 whole entry, looked up): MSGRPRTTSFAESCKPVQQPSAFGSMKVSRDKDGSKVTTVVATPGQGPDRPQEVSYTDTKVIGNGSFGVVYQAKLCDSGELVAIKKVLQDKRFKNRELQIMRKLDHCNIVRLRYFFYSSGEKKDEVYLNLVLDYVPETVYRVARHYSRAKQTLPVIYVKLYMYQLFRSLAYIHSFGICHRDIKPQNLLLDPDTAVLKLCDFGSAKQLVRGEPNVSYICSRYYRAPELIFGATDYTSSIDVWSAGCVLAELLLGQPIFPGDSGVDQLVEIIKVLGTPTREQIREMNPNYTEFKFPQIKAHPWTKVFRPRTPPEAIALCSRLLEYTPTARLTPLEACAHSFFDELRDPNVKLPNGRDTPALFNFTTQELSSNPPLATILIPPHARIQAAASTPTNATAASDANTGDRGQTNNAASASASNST
Sequence of Homeodomain-interacting protein kinase 1 (Homo sapiens) (Q86Z02 whole entry, looked up): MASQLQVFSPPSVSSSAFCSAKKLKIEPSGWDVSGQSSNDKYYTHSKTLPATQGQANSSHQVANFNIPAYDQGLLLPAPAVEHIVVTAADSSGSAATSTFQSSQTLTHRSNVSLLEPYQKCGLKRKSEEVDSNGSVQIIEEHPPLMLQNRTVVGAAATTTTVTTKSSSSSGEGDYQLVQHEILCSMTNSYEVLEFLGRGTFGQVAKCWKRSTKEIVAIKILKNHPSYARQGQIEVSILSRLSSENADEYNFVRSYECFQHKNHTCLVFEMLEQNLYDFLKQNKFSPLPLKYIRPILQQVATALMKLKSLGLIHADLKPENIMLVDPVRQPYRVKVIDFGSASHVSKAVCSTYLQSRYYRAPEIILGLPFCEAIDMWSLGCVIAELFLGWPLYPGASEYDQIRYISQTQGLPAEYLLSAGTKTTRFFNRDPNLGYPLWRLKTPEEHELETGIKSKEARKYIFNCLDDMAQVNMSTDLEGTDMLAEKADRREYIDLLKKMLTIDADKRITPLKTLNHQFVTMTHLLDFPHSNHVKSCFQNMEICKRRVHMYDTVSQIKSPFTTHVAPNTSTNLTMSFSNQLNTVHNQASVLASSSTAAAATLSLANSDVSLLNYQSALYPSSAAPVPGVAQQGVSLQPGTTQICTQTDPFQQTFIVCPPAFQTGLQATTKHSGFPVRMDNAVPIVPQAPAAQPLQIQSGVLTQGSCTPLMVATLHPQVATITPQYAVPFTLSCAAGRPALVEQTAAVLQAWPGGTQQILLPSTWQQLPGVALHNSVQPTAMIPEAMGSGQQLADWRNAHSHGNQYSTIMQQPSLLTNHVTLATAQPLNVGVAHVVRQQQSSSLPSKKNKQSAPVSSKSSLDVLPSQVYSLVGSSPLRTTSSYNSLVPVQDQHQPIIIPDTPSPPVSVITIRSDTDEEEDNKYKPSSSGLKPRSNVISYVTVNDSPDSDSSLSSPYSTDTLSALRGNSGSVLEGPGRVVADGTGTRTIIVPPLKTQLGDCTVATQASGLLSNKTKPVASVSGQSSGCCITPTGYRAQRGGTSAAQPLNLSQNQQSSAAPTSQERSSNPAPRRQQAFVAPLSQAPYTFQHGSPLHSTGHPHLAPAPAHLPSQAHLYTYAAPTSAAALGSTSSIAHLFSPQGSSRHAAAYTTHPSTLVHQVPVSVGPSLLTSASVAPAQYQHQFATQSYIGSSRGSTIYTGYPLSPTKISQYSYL
Sequence of Mitogen-activated protein kinase 1 (Homo sapiens) (P28482 whole entry): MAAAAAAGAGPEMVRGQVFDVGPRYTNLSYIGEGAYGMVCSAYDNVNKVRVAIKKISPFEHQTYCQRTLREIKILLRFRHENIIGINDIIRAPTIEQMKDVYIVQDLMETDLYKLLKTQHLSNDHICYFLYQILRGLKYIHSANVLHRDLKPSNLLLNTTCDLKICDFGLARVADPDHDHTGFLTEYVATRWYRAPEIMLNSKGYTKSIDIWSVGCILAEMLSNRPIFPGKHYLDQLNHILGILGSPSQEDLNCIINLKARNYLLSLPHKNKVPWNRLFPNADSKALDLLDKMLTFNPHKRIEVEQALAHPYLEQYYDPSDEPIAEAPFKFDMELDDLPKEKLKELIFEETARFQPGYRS
Sequence of Glycogen synthase kinase-3 alpha (Homo sapiens) (P49840 2-483 limits assumed): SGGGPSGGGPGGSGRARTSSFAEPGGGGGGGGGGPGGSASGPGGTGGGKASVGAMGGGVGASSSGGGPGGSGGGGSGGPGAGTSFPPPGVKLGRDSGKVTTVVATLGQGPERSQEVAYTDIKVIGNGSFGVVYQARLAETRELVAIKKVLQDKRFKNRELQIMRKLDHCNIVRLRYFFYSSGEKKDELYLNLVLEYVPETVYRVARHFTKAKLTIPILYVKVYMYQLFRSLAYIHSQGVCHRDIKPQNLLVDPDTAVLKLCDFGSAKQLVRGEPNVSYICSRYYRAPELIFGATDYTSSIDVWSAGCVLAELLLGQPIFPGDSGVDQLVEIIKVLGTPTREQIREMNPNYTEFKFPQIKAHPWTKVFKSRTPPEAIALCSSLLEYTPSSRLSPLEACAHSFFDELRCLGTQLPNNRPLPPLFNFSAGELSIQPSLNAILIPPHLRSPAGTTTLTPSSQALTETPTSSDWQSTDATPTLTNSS
Sequence of Mitogen-activated protein kinase 9 (Homo sapiens) (P45984 whole entry, looked up): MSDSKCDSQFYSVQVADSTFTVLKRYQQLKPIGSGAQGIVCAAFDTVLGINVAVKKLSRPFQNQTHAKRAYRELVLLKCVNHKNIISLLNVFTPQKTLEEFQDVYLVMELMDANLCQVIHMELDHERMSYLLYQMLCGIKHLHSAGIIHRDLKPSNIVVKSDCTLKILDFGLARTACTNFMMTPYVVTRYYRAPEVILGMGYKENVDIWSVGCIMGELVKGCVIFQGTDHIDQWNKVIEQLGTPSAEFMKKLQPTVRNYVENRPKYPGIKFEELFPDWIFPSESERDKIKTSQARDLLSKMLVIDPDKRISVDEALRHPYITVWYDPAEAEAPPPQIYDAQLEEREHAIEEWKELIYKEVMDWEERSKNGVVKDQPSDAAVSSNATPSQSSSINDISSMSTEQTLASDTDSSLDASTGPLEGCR

One may read the inhibition as the relative decrease from the control value, in per cent. As to `O=C(O[C@H]1CN[C@H](C#Cc2cc3ncnc(Nc4ccc5c(cnn5Cc5ccccc5)c4)c3s2)C1)N1CCOCC1`, the inhibition in experiment [1] was -0.49%; in experiment [2], -4.04%; in [3], -3.74%; in [4], -1.09%; in [5] it was -0.85%; in [6], -0.74%. Moreover, the inhibition in experiment [7] was -3.59%; in experiment [8] it was 1.95%; in [9], 3.19%; in experiment [10] it was 1.44%; in [11], 3.77%; in experiment [12] it was -3.77%. The inhibition in experiment [13] was -1.24%; in [14], -1.27%; in experiment [15], -0.32%; in [16], 0.01%; in experiment [17] it was 0.13%; in [18], 0.84%. In addition, the inhibition was -0.13% in experiment [19] and -0.77% in experiment [20].
Consider `CN(c1ccc(NC(=O)NCCN2CCOCC2)cc1)c1ccnc(Nc2ccc(CS(C)(=O)=O)cc2)n1`, for which the inhibition in experiment [1] is 1.43%; in [2], 1.69%; in experiment [3], 3.45%; in experiment [4], -0.71%; in experiment [5], 2.44%; in experiment [6], 1.44%. The inhibition in experiment [7] came out at 3.05%; in experiment [8], 4.05%; in [9] it was 8.02%; in [10] it was 4.49%; in [11], 5.02%; in [12], 2.62%. The inhibition was 5.06% in [13]; 6.23% in [14]; 31.9% in [15]; 1.5% in experiment [16]; 3.59% in [17]; 5.07% in [18]. Moreover, the results for the inhibition in [19] and in [20] were 8.36% and 4.06%, respectively.
For `Cc1c2ccc(N(C)c3ccnc(Nc4cccc(S(N)(=O)=O)c4)n3)cc2nn1C`, the inhibition was 1.11% in experiment [1]; -1.03% in [2]; 1.54% in experiment [3]; -3.31% in experiment [4]; -2.73% in experiment [5]; 2.38% in experiment [6]. Further, the inhibition was 2.71% in experiment [7]; -0.44% in experiment [8]; 6.37% in experiment [9]; -0.25% in experiment [10]; 10.7% in experiment [11]; -4.42% in experiment [12]. Further, the inhibition in experiment [13] is -0.84%; in [14], -0.24%; in experiment [15] it was 10.6%; in experiment [16], 3.51%; in experiment [17], 7.66%; in experiment [18] it was 4.96%. The results for the inhibition in [19] and in [20] were 5.77% and 5.75%, respectively.
As to `COc1ccccc1-c1cc(/C=C2\C(=O)Nc3ncc(Br)cc32)cc(Br)c1O`, the inhibition in [1] was 9.88%; in experiment [2], 2.51%; in [3] it was 11.2%; in experiment [4], 0.86%; in experiment [5] it was 4.16%; in experiment [6] it was 3.68%. Also, the inhibition in [7] was 4.79%; in experiment [8] it was 4.73%; in experiment [9], 10%; in [10], 5.17%; in experiment [11], 8.88%; in experiment [12], 0.74%. Also, the inhibition in experiment [13] came out at 7.53%; in [14], 0.6%; in experiment [15] it was 10.9%; in [16], 3.44%; in experiment [17] it was 8.54%; in experiment [18], 3.26%. For the same compound, the figures for the inhibition in [19] and in experiment [20] were 4.68% and 4.03%, respectively.
In the case of `COc1cc(N2CCN(C(C)C)CC2)ccc1Nc1nc(Nc2cccc3ncccc23)c2cc[nH]c2n1`, the inhibition was 1.89% in experiment [1]; 0.19% in experiment [2]; 5.87% in experiment [3]; 1.41% in experiment [4]; 7.46% in [5]; -1.54% in experiment [6]. Further, the inhibition is -1.74% in experiment [7]; 0.06% in [8]; 3.49% in [9]; 0.31% in experiment [10]; 5.17% in experiment [11]; -1.1% in [12]. In addition, the inhibition in [13] is 3.6%; in [14] it was 1.11%; in [15], 6.13%; in experiment [16], 0.17%; in experiment [17] it was 5.14%; in [18] it was -2.97%. Moreover, the figures for the inhibition in experiment [19] and in [20] were -0.36% and -2.04%, respectively.
With `O=C(O[C@H]1CN[C@H](C#Cc2cc3ncnc(Nc4ccc5c(ccn5Cc5cc(F)ccc5F)c4)c3s2)C1)N1CCOCC1`, the inhibition in experiment [1] is 1.89%; in experiment [2] it was 2.29%; in [3], 4.73%; in [4], 0.4%; in experiment [5], -1.92%; in experiment [6], 3.27%. Moreover, the inhibition in [7] stood at 2.77%; in [8], 3.38%; in experiment [9], 6.08%; in experiment [10], 1.76%; in [11], 5.52%; in experiment [12], 0.14%. Also, the inhibition in [13] was -1.46%; in experiment [14], 0.47%; in [15], 2.6%; in experiment [16], 5.66%; in experiment [17], 5.74%; in experiment [18], 3.73%. For the same compound, the inhibition in [19] amounted to 5.12%; in [20], 4.98%.
Consider `CNC(=O)c1sc(-n2cnc3cc(OC)c(OC)cc32)cc1OCc1ccccc1C(F)(F)F`, for which the inhibition in experiment [1] is -0.08%; in experiment [2] it was 1.4%; in experiment [3], 2.18%; in experiment [4], -0.95%; in experiment [5], 0.23%; in experiment [6] it was 2.15%. Moreover, the inhibition in experiment [7] is 1.34%; in [8], 2.13%; in experiment [9], 5.93%; in experiment [10] it was 1.12%; in experiment [11] it was 3.56%; in [12] it was -0.45%. In addition, the inhibition was -1.76% in experiment [13]; 1.98% in experiment [14]; 7.08% in experiment [15]; 2.65% in experiment [16]; 4.22% in experiment [17]; 5.45% in [18]. Besides, the inhibition in [19] was found to be 6.09%; in [20] it was 3.11%.

(Values after ChEMBL document CHEMBL1961873, “Compounds: GSK PKIS; Assays: Nanosyn kinase panel” (2012).)
